In PubChem BioAssay AID1159580 (chemical genetic matrix, 2015):
Screen size: about 5,500 compounds; about 2,000 (36%) were called active. About 18% were inconclusive and are not listed. No stated cut-off is given here; in the data, active means normalized growth mostly below about 0.91 (no sharp cut-off); inconclusive means no clear call, values can overlap the other calls; inactive means mostly above about 0.92. The list shows a part of the results.

Experiment: chemical genetic growth profiling, strain panel (AID 1159580);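 further: tested at 20 µM; growth read once vehicle control cultures reached saturation at 30 °C; 1 = growth at the plate median or of vehicle wells; lower values mean less growth of the strain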
Conditions: growth OD
[1] = S. cerevisiae deletion strains, locus YAL013W, strain DEP1, active compounds read low
[2] = S. cerevisiae deletion strains, locus YBR229C, strain ROT2, active compounds read low
[3] = S. cerevisiae deletion strains, locus YDL101C, strain DUN1, active compounds read low
[4] = S. cerevisiae deletion strains, locus YDR150W, strain NUM1, active compounds read low
[5] = S. cerevisiae deletion strains, locus YEL061C, strain CIN8, active compounds read low
[6] = S. cerevisiae deletion strains, locus YGR078C, strain PAC10, active compounds read low
[7] = S. cerevisiae deletion strains, locus YHR030C, strain SLT2, active compounds read low
[8] = S. cerevisiae deletion strains, locus YHR087W, strain rtc3, active compounds read low
[9] = S. cerevisiae deletion strains, locus YJR043C, strain POL32, active compounds read low
[10] = S. cerevisiae deletion strains, locus YJR075W, strain HOC1, active compounds read low
[11] = S. cerevisiae deletion strains, locus YLR039C, strain RIC1, active compounds read low
[12] = S. cerevisiae deletion strains, locus YLR058C, strain SHM2 (second series), active compounds read low
[13] = S. cerevisiae deletion strains, locus YLR085C, strain ARP6, active compounds read low
[14] = S. cerevisiae deletion strains, locus YLR262C, strain YPT6, active compounds read low
[15] = S. cerevisiae deletion strains, locus YML094W, strain GIM5, active compounds read low
[16] = S. cerevisiae deletion strains, locus YMR219W, strain ESC1, active compounds read low
[17] = S. cerevisiae deletion strains, locus YMR263W, strain SAP30, active compounds read low
[18] = S. cerevisiae deletion strains, locus YMR307W, strain GAS1, active compounds read low
[19] = S. cerevisiae deletion strains, locus YNL153C, strain GIM3, active compounds read low
[20] = S. cerevisiae deletion strains, locus YNL298W, strain CLA4 (second series), active compounds read low
[21] = S. cerevisiae deletion strains, locus YNL322C, strain KRE1, active compounds read low
[22] = S. cerevisiae deletion strains, locus YNR030W, strain Alg12, active compounds read low
[23] = S. cerevisiae deletion strains, locus YPL055C, strain LGE1, active compounds read low
[24] = S. cerevisiae deletion strains, locus YPL241C, strain CIN2, active compounds read low
[25] = S. cerevisiae deletion strains, locus YPR135W, strain CTF4, active compounds read low
[26] = S. cerevisiae deletion strains, locus YAR019C, strain CDC15, active compounds read low
[27] = S. cerevisiae deletion strains, locus YBL105C, strain PKC1, active compounds read low
[28] = S. cerevisiae deletion strains, locus YBR135W, strain CKS1, active compounds read low
[29] = S. cerevisiae deletion strains, locus YBR136W, strain MEC1, active compounds read low
[30] = S. cerevisiae deletion strains, locus YBR160W, strain CDC28, active compounds read low
[31] = S. cerevisiae deletion strains, locus YDL017W, strain CDC7, active compounds read low
[32] = S. cerevisiae deletion strains, locus YDL028C, strain MPS1, active compounds read low
[33] = S. cerevisiae deletion strains, locus YDL108W, strain KIN28, active compounds read low
[34] = S. cerevisiae deletion strains, locus YDL132W, strain cdc53, active compounds read low
[35] = S. cerevisiae deletion strains, locus YDL214C, strain PRR2, active compounds read low
[36] = S. cerevisiae deletion strains, locus YDR052C, strain DBF4, active compounds read low
[37] = S. cerevisiae deletion strains, locus YDR054C, strain cdc34, active compounds read low
[38] = S. cerevisiae deletion strains, locus YDR226W, strain ADK1, active compounds read low
[39] = S. cerevisiae deletion strains, locus YDR477W, strain SNF1, active compounds read low
[40] = S. cerevisiae deletion strains, locus YER123W, strain YCK3, active compounds read low
[41] = S. cerevisiae deletion strains, locus YER133W, strain GLC7, active compounds read low
[42] = S. cerevisiae deletion strains, locus YFL009W, strain cdc4, active compounds read low
[43] = S. cerevisiae deletion strains, locus YFL029C, strain CAK1, active compounds read low
[44] = S. cerevisiae deletion strains, locus YFR003C, strain YPI1, active compounds read low
[45] = S. cerevisiae deletion strains, locus YFR019W, strain FAB1, active compounds read low
[46] = S. cerevisiae deletion strains, locus YFR028C, strain CDC14, active compounds read low
[47] = S. cerevisiae deletion strains, locus YGR040W, strain KSS1, active compounds read low
[48] = S. cerevisiae deletion strains, locus YGR052W, strain FMP48, active compounds read low
[49] = S. cerevisiae deletion strains, locus YGR092W, strain DBF2, active compounds read low
[50] = S. cerevisiae deletion strains, locus YHR079C, strain IRE1, active compounds read low
[51] = S. cerevisiae deletion strains, locus YHR082C, strain KSP1, active compounds read low
[52] = S. cerevisiae deletion strains, locus YHR205W, strain SCH9, active compounds read low
[53] = S. cerevisiae deletion strains, locus YIL147C, strain SLN1, active compounds read low
[54] = S. cerevisiae deletion strains, locus YJL095W, strain BCK1, active compounds read low
[55] = S. cerevisiae deletion strains, locus YJL128C, strain PBS2, active compounds read low
[56] = S. cerevisiae deletion strains, locus YJL157C, strain FAR1, active compounds read low
[57] = S. cerevisiae deletion strains, locus YJR016C, strain ILV3, active compounds read low
[58] = S. cerevisiae deletion strains, locus YJR066W, strain TOR1 (second series), active compounds read low
[59] = S. cerevisiae deletion strains, locus YJR066W, strain TOR1, active compounds read low
[60] = S. cerevisiae deletion strains, locus YKL048C, strain ELM1, active compounds read low
[61] = S. cerevisiae deletion strains, locus YKL067W, strain YNK1, active compounds read low
[62] = S. cerevisiae deletion strains, locus YKL101W, strain HSL1, active compounds read low
[63] = S. cerevisiae deletion strains, locus YKL193C, strain SDS22, active compounds read low
[64] = S. cerevisiae deletion strains, locus YKL203C, strain TOR2, active compounds read low
[65] = S. cerevisiae deletion strains, locus YLR113W, strain HOG1, active compounds read low
[66] = S. cerevisiae deletion strains, locus YLR133W, strain CKI1, active compounds read low
[67] = S. cerevisiae deletion strains, locus YLR403W, strain SFP1, active compounds read low
[68] = S. cerevisiae deletion strains, locus YML070W, strain DAK1, active compounds read low
[69] = S. cerevisiae deletion strains, locus YMR001C, strain CDC5, active compounds read low
[70] = S. cerevisiae deletion strains, locus YMR205C, strain PFK2 (second series), active compounds read low
[71] = S. cerevisiae deletion strains, locus YMR277W, strain FCP1, active compounds read low
[72] = S. cerevisiae deletion strains, locus YNL006W, strain LST8, active compounds read low
[73] = S. cerevisiae deletion strains, locus YNL020C, strain ARK1, active compounds read low
[74] = S. cerevisiae deletion strains, locus YNL161W, strain CBK1, active compounds read low
[75] = S. cerevisiae deletion strains, locus YNL183C, strain NPR1, active compounds read low
[76] = S. cerevisiae deletion strains, locus YNL207W, strain RIO2, active compounds read low
[77] = S. cerevisiae deletion strains, locus YNL222W, strain SSU72, active compounds read low
[78] = S. cerevisiae deletion strains, locus YNL307C, strain MCK1 (second series), active compounds read low
[79] = S. cerevisiae deletion strains, locus YOL078W, strain AVO1, active compounds read low
[80] = S. cerevisiae deletion strains, locus YOL136C, strain PFK27, active compounds read low
[81] = S. cerevisiae deletion strains, locus YOR061W, strain CKA2, active compounds read low
[82] = S. cerevisiae deletion strains, locus YOR119C, strain RIO1, active compounds read low
[83] = S. cerevisiae deletion strains, locus YOR231W, strain MKK1, active compounds read low
[84] = S. cerevisiae deletion strains, locus YOR329C, strain SCD5, active compounds read low
[85] = S. cerevisiae deletion strains, locus YPL031C, strain PHO85, active compounds read low
[86] = S. cerevisiae deletion strains, locus YPL153C, strain RAD53, active compounds read low
[87] = S. cerevisiae deletion strains, locus YPL204W, strain HRR25, active compounds read low
[88] = S. cerevisiae deletion strains, locus YPL209C, strain IPL1, active compounds read low
[89] = S. cerevisiae deletion strains, locus YPL256C, strain CLN2, active compounds read low
[90] = S. cerevisiae deletion strains, locus YPR025C, strain CCL1, active compounds read low
[91] = S. cerevisiae deletion strains, locus YPR106W, strain ISR1, active compounds read low
[92] = S. cerevisiae deletion strains, locus YPR111W, strain DBF20, active compounds read low
[93] = S. cerevisiae deletion strains, strain NNK1, active compounds read low
[94] = S. cerevisiae deletion strains, strain TSCII, active compounds read low

Measured: normalized growth

N/C(=N/O)c1cnccc1C(F)(F)F
inactive: [1] 0.987 | [2] 1.01 | [3] 1.01 | S. cerevisiae deletion strains, locus YDL134C, strain PPH21, active compounds read low 0.999 | [4] 0.986 | [5] 0.998 | [6] 0.994 | [7] 0.978 | [8] 0.986 | S. cerevisiae deletion strains, locus YJL187C, strain SWE1, active compounds read low 0.991 | [9] 0.993 | [10] 0.993 | S. cerevisiae deletion strains, locus YKL190W, strain CNB1, active compounds read low 0.997 | [11] 1.04 | [12] 0.993 | [13] 0.976 | [14] 0.99 | [15] 1.05 | [16] 0.996 | [17] 0.977 | [18] 0.958 | [19] 1.01 | [20] 0.996 | [21] 1 | [22] 0.999 | [23] 0.989 | [24] 1.03 | [25] 1.01

Cc1c(-c2csc(-c3ccc(Cl)cc3)n2)sc2ccc(Cl)cc12
inactive: [1] 1.03 | [2] 1.03 | [3] 1.05 | [4] 1.01 | [5] 0.996 | [6] 1.04 | S. cerevisiae deletion strains, locus YGR229C, strain SMI1, active compounds read low 1.03 | [7] 1.07 | [8] 1.03 | [9] 1.04 | [10] 1.02 | [11] 1.07 | [12] 1.05 | [13] 1.05 | [14] 1.09 | [15] 1.04 | [16] 1.04 | [17] 1.02 | [18] 1.07 | [19] 1.02 | [20] 1.09 | [21] 1.04 | [22] 1.04 | S. cerevisiae deletion strains, locus YOL006C, strain TOP1, active compounds read low 1.1 | [23] 0.999 | [24] 1.03 | [25] 1.07 | S. cerevisiae strains, strain wild type, active compounds read low 1.04

Cn1ncc(-c2nc(-c3ccc(Cl)cc3)cs2)c1N
inactive: [26] 0.933 | [27] 0.931 | [28] 0.935 | [29] 0.933 | [30] 0.939 | [31] 0.935 | [32] 0.94 | [3] 0.961 | [33] 0.936 | [34] 0.931 | [35] 0.904 | [36] 0.935 | [37] 0.91 | [38] 0.925 | [39] 0.785 | [40] 0.921 | [41] 0.75 | [42] 0.935 | [43] 0.942 | [44] 0.943 | [45] 0.95 | [46] 0.922 | [47] 0.785 | [48] 0.854 | [49] 0.781 | [50] 0.822 | [51] 0.897 | [52] 0.798 | [53] 0.936 | [54] 0.729 | [55] 0.987 | [56] 0.879 | [57] 0.934 | [58] 0.8 | [59] 0.78 | [60] 0.95 | [61] 0.932 | [62] 0.947 | [63] 0.924 | [64] 0.817 | [65] 0.906 | [66] 0.886 | [68] 0.91 | [69] 0.914 | [70] 0.917 | [71] 0.914 | [72] 0.95 | [73] 0.897 | [74] 0.93 | [75] 0.892 | [76] 0.916 | [77] 0.934 | [78] 0.899 | [79] 0.934 | [80] 0.939 | [81] 0.874 | [82] 0.803 | [83] 0.96 | [84] 0.944 | [85] 0.74 | [86] 0.776 | [87] 0.774 | [88] 0.938 | [90] 0.944 | [91] 0.955 | [92] 0.959 | [93] 0.966 | [94] 0.933
active: [7] 0.687 | [67] 0.651 | [89] 0.859

FC(F)(F)c1ccncc1-c1nc(-c2ccc(Cl)cc2)cs1
active: [7] 0.78 | [65] 0.686 | [89] 0.682
inactive: [26] 0.982 | [27] 0.984 | [28] 0.98 | [29] 0.982 | [30] 0.985 | [31] 0.991 | [32] 0.978 | [3] 0.97 | [33] 0.984 | [34] 0.973 | [35] 0.914 | [36] 0.989 | [37] 0.979 | [38] 0.979 | [39] 0.949 | [40] 0.852 | [41] 0.936 | [42] 0.981 | [43] 0.977 | [44] 0.985 | [45] 0.887 | [46] 0.976 | [47] 0.923 | [48] 0.869 | [49] 0.933 | [50] 0.775 | [51] 1 | [52] 0.894 | [53] 0.987 | [54] 0.759 | [55] 0.896 | [56] 0.927 | [57] 0.979 | [58] 0.937 | [59] 1.01 | [60] 0.955 | [61] 0.922 | [62] 0.919 | [63] 0.986 | [64] 1.01 | [66] 0.911 | [67] 0.934 | [68] 0.878 | [69] 0.986 | [70] 0.905 | [71] 0.962 | [72] 0.99 | [73] 0.906 | [74] 0.971 | [75] 0.774 | [76] 0.987 | [77] 0.98 | [78] 0.922 | [79] 0.972 | [80] 0.868 | [81] 0.933 | [82] 0.975 | [83] 0.766 | [84] 0.981 | [85] 0.917 | [86] 0.917 | [87] 0.908 | [88] 0.987 | [90] 0.988 | [91] 0.956 | [92] 0.949 | [93] 0.942 | [94] 0.972
